CR mimetic SO – lowers age-related superoxide in aged yeast cells | S. cerevisiae aged cells, superoxide DHE fluorescence; active compounds read low | superoxide response (% of plate mean), % at 10 µM | AID 2690 | 0.18% of 330,000 active;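 active = superoxide response under a set limit, about three screen SD below normal, cut at about 65% in these data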;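 also: yeast aged for seven days with compound at 30 °C before DHE staining; 100% = average MFI of all compound-treated wells on the plate with controls excluded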
A3A deaminase – human APOBEC3A DNA deaminase inhibition. recombinant A3A, FAM/TAMRA ssDNA deamination fluorescence. inhibition, % at 20 µM. 0.41% of 330,000 active. AID 493011;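 active = at least 40% inhibition at 20 µM here, with at most 30% in a related deaminase screen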;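 also: plate controls were A3A with DMSO for no effect and wells lacking A3A enzyme for full effect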
Target sequence (P31941 whole entry, looked up): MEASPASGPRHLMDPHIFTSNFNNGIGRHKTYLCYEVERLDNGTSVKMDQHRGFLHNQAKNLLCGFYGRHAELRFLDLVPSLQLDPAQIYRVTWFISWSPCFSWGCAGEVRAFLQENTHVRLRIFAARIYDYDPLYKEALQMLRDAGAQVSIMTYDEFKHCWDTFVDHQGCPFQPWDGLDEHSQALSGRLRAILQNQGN
PfM18AAP inh – PfM18AAP enzyme inhibition; recombinant PfM18AAP, H-Glu-NHMec fluorogenic cleavage; inhibition, % at 7.35 µM; 1.2% of 290,000 active;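 active = inhibition above the campaign mean inhibition over all tested compounds plus 3 SD, cut at about 28% in these data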;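 also: 0% = plate median of test compound wells and 100% = 2 mM ZnCl2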
NRP1-CendR mod – modulators of CendR peptide binding to human neuropilin-1 | O14786 | FAM-RPARPAR peptide binding to NRP-1, fluorescence polarization | inhibition, % at 25 µM | 0.85% of 360,000 active | AID 602438;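 active = inhibition or corrected inhibition above about 18%, plus a signal ratio from 0.5 to 1.5, limit read from the data, passing the limit was not always enough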
ALR H2O2 inh – inhibitors of human sulfhydryl oxidase ALR; P55789; purified ALR, DTT oxidation, H2O2 HRP-luminol luminescence; inhibition, % (concentration not given with the values); 3.8% of 290,000 active; AID 485317;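 active = mean replicate inhibition above about 79%, with every replicate also reaching it, limit read from the data; inconclusive = only one of the two criteria met; inactive = mean below limit and not every replicate reaching it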
Target sequence (P55789 whole entry, looked up): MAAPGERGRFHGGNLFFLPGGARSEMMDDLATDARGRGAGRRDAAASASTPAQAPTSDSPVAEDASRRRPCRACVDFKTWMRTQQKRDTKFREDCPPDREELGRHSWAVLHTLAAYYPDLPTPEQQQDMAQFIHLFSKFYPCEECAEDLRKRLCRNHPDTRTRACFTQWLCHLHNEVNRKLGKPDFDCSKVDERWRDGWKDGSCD
APOBEC3G inh – APOBEC3G (human) deaminase inhibition; Q9HC16; recombinant A3G, ssDNA deamination FAM/TAMRA fluorescence; inhibition, % at 20 µM; 0.28% of 330,000 active; AID 493012;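 active = inhibition of at least 40% at 20 µM, with no more than 30% in the related APOBEC3A deaminase screen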;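 also: plate controls were DMSO wells with A3G for no effect and wells lacking A3G enzyme for full effect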
Starred values were filed as active, the others as inactive. In the library only some 5.2% were active in any assay of this set; here they are far more common.

What do the screens show for `O=C(CCC(=O)N1CCCc2ccccc21)N1CCN(S(=O)(=O)c2ccccc2)CC1`?
CR mimetic SO: 96; A3A deaminase: -3; PfM18AAP inh: -1; NRP1-CendR mod: 28*; APOBEC3G inh: -5

How did COc1cc(/C=N/Nc2ccccn2)cc(OC)c1O do in these assays?
CR mimetic SO: 95; A3A deaminase: -3; PfM18AAP inh: 16; NRP1-CendR mod: 0; ALR H2O2 inh: 99*; APOBEC3G inh: -7

Results for COc1ccccc1CNC(=O)COC(=O)c1ccc(Cl)nc1 ?
CR mimetic SO: 82; A3A deaminase: 3; NRP1-CendR mod: 7; ALR H2O2 inh: -1; APOBEC3G inh: -2

How did CCNC(=S)NNC(=O)c1cc(-c2cccnc2)nc2ccccc12 do in these assays?
CR mimetic SO: 135; A3A deaminase: -11; PfM18AAP inh: 7; NRP1-CendR mod: 2; ALR H2O2 inh: 88*; APOBEC3G inh: -12

Results for COc1ccc(C=O)cc1OC(=O)N1CCOCC1 ?
CR mimetic SO: 109; A3A deaminase: 0; PfM18AAP inh: -4; NRP1-CendR mod: 13; ALR H2O2 inh: 7; APOBEC3G inh: -6

How did c1ccc2c(c1)OCCc1c-2[nH]c2ccccc12 do in these assays?
CR mimetic SO: 101; A3A deaminase: -3; PfM18AAP inh: 2; NRP1-CendR mod: 6; ALR H2O2 inh: 96*; APOBEC3G inh: -7

Results for CCC1C/C(=C\c2cccnc2)C(=O)/C(=C/c2cccnc2)C1 (stereo not drawn) ?
PfM18AAP inh: 8; NRP1-CendR mod: -2

Results for CCCC(=O)Nc1ccc(-c2csc(NNC(C)=O)n2)cc1 ?
CR mimetic SO: 102; A3A deaminase: 1; PfM18AAP inh: 11; NRP1-CendR mod: -9; ALR H2O2 inh: 99*; APOBEC3G inh: -2

How did COc1ccccc1NC(=O)CSc1nnc2ccccn12 do in these assays?
CR mimetic SO: 110; A3A deaminase: -1; NRP1-CendR mod: 2; APOBEC3G inh: -7

Results for Nc1cc2c([N+](=O)[O-])cccc2o1 ?
CR mimetic SO: 100; A3A deaminase: -7; PfM18AAP inh: 9; NRP1-CendR mod: -42; ALR H2O2 inh: 85*; APOBEC3G inh: -8

Results for C=CCN1C(=O)/C(=C/c2ccsc2)SC1=S ?
CR mimetic SO: 107; A3A deaminase: 4; PfM18AAP inh: 3; NRP1-CendR mod: -5; ALR H2O2 inh: -3; APOBEC3G inh: -5

What do the screens show for `S=C(NN=C(C1CC1)C1CC1)Nc1ccccc1`?
CR mimetic SO: 92; A3A deaminase: -4; PfM18AAP inh: 23; NRP1-CendR mod: -2; ALR H2O2 inh: 97*; APOBEC3G inh: -4

What do the screens show for `S=c1[nH]c2ccc(Cl)cc2s1`?
CR mimetic SO: 80; PfM18AAP inh: 13; NRP1-CendR mod: -5; ALR H2O2 inh: 99*

Results for CCOC(=O)c1cc(-c2ccccc2)nc2c1c(C)nn2-c1ccccn1 ?
CR mimetic SO: 76; A3A deaminase: -5; PfM18AAP inh: -5; NRP1-CendR mod: 0; APOBEC3G inh: -6

Results for Cc1ccc(Nc2cc(-n3cccn3)ncn2)c(C)c1 ?
CR mimetic SO: 115; A3A deaminase: 1; PfM18AAP inh: -1; NRP1-CendR mod: 1; ALR H2O2 inh: 3; APOBEC3G inh: -5

Results for Oc1ccc(Cl)cc1CNc1cccc2cccnc12 ?
CR mimetic SO: 104; A3A deaminase: 6; PfM18AAP inh: 31*; NRP1-CendR mod: -3; APOBEC3G inh: -2

What do the screens show for `COC(=O)Nc1ccc(S(=O)(=O)NCCO)cc1`?
CR mimetic SO: 106; A3A deaminase: 1; PfM18AAP inh: -2; NRP1-CendR mod: 7; ALR H2O2 inh: -15; APOBEC3G inh: -1

Results for O=C(CSCC(=O)OCC(=O)c1ccc(Br)cc1)Nc1ccc(Br)cc1 ?
CR mimetic SO: 105; A3A deaminase: -3; PfM18AAP inh: 0; NRP1-CendR mod: 6; ALR H2O2 inh: 25; APOBEC3G inh: -2

Results for CCN(Cc1ccccc1)C(=O)Cn1c(C(C)O)nc2ccccc21 (stereo not drawn) ?
CR mimetic SO: 100; A3A deaminase: 0; PfM18AAP inh: 3; NRP1-CendR mod: 0; ALR H2O2 inh: -3; APOBEC3G inh: -3

How did Cc1ccc(O)c(CNc2cccc3cccnc23)c1 do in these assays?
CR mimetic SO: 88; A3A deaminase: 0; PfM18AAP inh: 18; NRP1-CendR mod: 3; APOBEC3G inh: -3

Results for C=C(C)Cc1c(C)c(C#N)c2nc3ccccc3n2c1N1CCCCC1 ?
CR mimetic SO: 90; A3A deaminase: -4; PfM18AAP inh: -5; NRP1-CendR mod: 2; ALR H2O2 inh: -3; APOBEC3G inh: -6

Results for CC(C(=O)Nc1ccc(N(C)C)cc1)N1C(=O)c2ccccc2S1(=O)=O (stereo not drawn) ?
CR mimetic SO: 90; A3A deaminase: -2; NRP1-CendR mod: 3; ALR H2O2 inh: 99*; APOBEC3G inh: -10

Results for O=C(O)Cc1ccc(O)c(O)c1 ?
CR mimetic SO: 98; A3A deaminase: 2; NRP1-CendR mod: -4; ALR H2O2 inh: 98*; APOBEC3G inh: 4

Results for CCOC(=O)CCCCCC(=O)Nc1ccc2c(c1)C(=O)N([C@H](C)CO)C[C@@H](C)[C@H](CN(C)S(=O)(=O)c1cn(C)cn1)O2 ?
CR mimetic SO: 82; A3A deaminase: -4; NRP1-CendR mod: 6; ALR H2O2 inh: 7; APOBEC3G inh: -5

Results for C=CCNC(=O)c1onc(CSc2cccc(OCC)c2)c1C(=O)O ?
A3A deaminase: 1; PfM18AAP inh: 3; NRP1-CendR mod: 4; ALR H2O2 inh: 94*; APOBEC3G inh: -8

Results for CCC(=O)c1cn(CC(=O)Nc2ccccc2)c2ccccc12 ?
CR mimetic SO: 124; A3A deaminase: -9; PfM18AAP inh: -5; NRP1-CendR mod: 34*; APOBEC3G inh: -1

What do the screens show for `COc1ccc(N2CC(C(=O)Nc3nnc(SCc4cccnc4)s3)CC2=O)cc1` (stereo not drawn)?
CR mimetic SO: 94; A3A deaminase: -1; PfM18AAP inh: -4; NRP1-CendR mod: -22; ALR H2O2 inh: 20; APOBEC3G inh: -6

Results for O=c1ccc2cc3c([nH]c4ccc(Br)cc43)oc-2c1O ?
CR mimetic SO: 81; A3A deaminase: 73; PfM18AAP inh: 10; NRP1-CendR mod: -291; ALR H2O2 inh: 99*; APOBEC3G inh: 82

What do the screens show for `N#CC1(NC(=O)CSc2nnc(COc3ccccc3F)n2N)CCCCC1`?
CR mimetic SO: 102; A3A deaminase: -4; NRP1-CendR mod: -4; ALR H2O2 inh: -14; APOBEC3G inh: -2

Bioassay records: PubChem, several laboratories
